Source: PubChem BioAssay AID1159580 (chemical genetic matrix, 2015)
Where “and” joins values, the source holds several entries; their conditions need not be identical. Equal values may be shown once. The campaign covered roughly 5,500 compounds. About 2,000 (36%) were called active. Another 18% or so got no clear call; they are omitted. Cut-off read from the data, not from the text of the source: active = normalized growth mostly below about 0.91 (no sharp cut-off); inconclusive = no clear call, values can overlap the other calls; inactive = mostly above about 0.92. The list shows a part of the results.

Test: chemical genetic growth profiling, strain panel (AID 1159580);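 note: tested at 20 µM; growth read once vehicle control cultures reached saturation at 30 °C; 1 = growth at the plate median or of vehicle wells; lower values mean less growth of the strain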
Conditions: growth OD
[1] = S. cerevisiae deletion strains, locus YDR150W, strain NUM1, hits give low values
[2] = S. cerevisiae deletion strains, locus YNL128W, strain TEP1, hits give low values
[3] = S. cerevisiae deletion strains, locus YNL153C, strain GIM3, hits give low values

Measured: normalized growth

CN1C2CCC1CC(NC(=O)c1nn(C)c3ccccc13)C2 (stereo not drawn)
inactive: S. cerevisiae deletion strains, locus YAL013W, strain DEP1, hits give low values 1.02 | S. cerevisiae deletion strains, locus YAL040C, strain CLN3, hits give low values 1.01 | S. cerevisiae deletion strains, locus YCL061C, strain MRC1 (second series), hits give low values 1.01 | [1] 1 | S. cerevisiae deletion strains, locus YDR363W, strain ESC2, hits give low values 1 | S. cerevisiae deletion strains, locus YER002W, strain NOP16, hits give low values 0.992 | S. cerevisiae deletion strains, locus YJR075W, strain HOC1, hits give low values 1.01 | S. cerevisiae deletion strains, locus YMR263W, strain SAP30, hits give low values 0.999 | [2] 0.987 | [3] 0.999 | S. cerevisiae deletion strains, locus YNL175C, strain NOP13, hits give low values 1.01 | S. cerevisiae deletion strains, locus YNL197C, strain WHI3, hits give low values 1.01 | S. cerevisiae deletion strains, locus YNL224C, strain SQS1, hits give low values 1 | S. cerevisiae deletion strains, locus YOR083W, strain WHI5 (second series), hits give low values 1.02

CC(=O)Nc1ccc(OCC(O)CNC(C)C)cc1 (stereo not drawn)
inactive: S. cerevisiae deletion strains, locus YBR021W, strain FUR4, hits give low values 1.01 | S. cerevisiae deletion strains, locus YBR229C, strain ROT2, hits give low values 1 | S. cerevisiae deletion strains, locus YCL029C, strain bik1, hits give low values 0.995 | S. cerevisiae deletion strains, locus YDL035C, strain GPR1, hits give low values 1.01 | S. cerevisiae deletion strains, locus YDL074C, strain BRE1, hits give low values 1.02 | S. cerevisiae deletion strains, locus YDL101C, strain DUN1, hits give low values 1.01 | S. cerevisiae deletion strains, locus YDL185W, strain tfp1, hits give low values 1.01 | S. cerevisiae deletion strains, locus YDL192W, strain arf1, hits give low values 1 | S. cerevisiae deletion strains, locus YDR101C, strain arx1, hits give low values 1.02 | [1] 1.01 | S. cerevisiae deletion strains, locus YDR162C, strain NBP2, hits give low values 1.01 | S. cerevisiae deletion strains, locus YDR318W, strain mcm21, hits give low values 1 | S. cerevisiae deletion strains, locus YDR388W, hits give low values 1 | S. cerevisiae deletion strains, locus YDR502C, strain sam2, hits give low values 0.99 | S. cerevisiae deletion strains, locus YEL061C, strain CIN8, hits give low values 1.01 | S. cerevisiae deletion strains, locus YER110C, hits give low values 1 | S. cerevisiae deletion strains, locus YER155C, strain BEM2, hits give low values 1.01 | S. cerevisiae deletion strains, locus YER167W, strain BCK2, hits give low values 1.01 | S. cerevisiae deletion strains, locus YGL078C, strain dbp3, hits give low values 0.999 | S. cerevisiae deletion strains, locus YGL086W, strain mad1, hits give low values 1 | S. cerevisiae deletion strains, locus YGL248W, strain PDE1, hits give low values 1 | S. cerevisiae deletion strains, locus YGR078C, strain PAC10, hits give low values 1.01 | S. cerevisiae deletion strains, locus YGR135W, strain pre9, hits give low values 0.996 | S. cerevisiae deletion strains, locus YGR229C, strain SMI1, hits give low values 1 | S. cerevisiae deletion strains, locus YGR252W, strain gcn5, hits give low values 0.975 | S. cerevisiae deletion strains, locus YHR030C, strain SLT2, hits give low values 1.01 and 0.983 | S. cerevisiae deletion strains, locus YHR079C, strain IRE1 (second series), hits give low values 0.999 | S. cerevisiae deletion strains, locus YHR079C, strain IRE1, hits give low values 0.978 | S. cerevisiae deletion strains, locus YHR094C, strain hxt1, hits give low values 0.999 | S. cerevisiae deletion strains, locus YHR129C, strain ARP1, hits give low values 1.01 | S. cerevisiae deletion strains, locus YHR200W, strain rpn10, hits give low values 1.01 | S. cerevisiae deletion strains, locus YIL066C, strain RNR3, hits give low values 1.01 | S. cerevisiae deletion strains, locus YIL073C, strain SPO22, hits give low values 1.03 | S. cerevisiae deletion strains, locus YIL125W, strain kgd1, hits give low values 1 | S. cerevisiae deletion strains, locus YIR030C, strain dcg1, hits give low values 0.995 | S. cerevisiae deletion strains, locus YJL095W, strain BCK1, hits give low values 1.02 and 0.982 | S. cerevisiae deletion strains, locus YJL134W, strain LCB3, hits give low values 1.01 | S. cerevisiae deletion strains, locus YJL168C, strain set2, hits give low values 1 | S. cerevisiae deletion strains, locus YJL187C, strain SWE1 (second series), hits give low values 1.02 | S. cerevisiae deletion strains, locus YJR043C, strain POL32, hits give low values 1.01 | S. cerevisiae deletion strains, locus YJR066W, strain TOR1, hits give low values 0.965 | S. cerevisiae deletion strains, locus YKL009W, strain mrt4, hits give low values 0.991 | S. cerevisiae deletion strains, locus YKL068W, hits give low values 1 | S. cerevisiae deletion strains, locus YKL085W, strain MDH1 (second series), hits give low values 1.01 | S. cerevisiae deletion strains, locus YKL085W, strain MDH1, hits give low values 1.01 | S. cerevisiae deletion strains, locus YKR001C, strain vps1, hits give low values 1 | S. cerevisiae deletion strains, locus YLR039C, strain RIC1, hits give low values 1.05 | S. cerevisiae deletion strains, locus YLR058C, strain SHM2, hits give low values 1.01 | S. cerevisiae deletion strains, locus YLR102C, strain apc9, hits give low values 0.996 | S. cerevisiae deletion strains, locus YLR113W, strain HOG1, hits give low values 1.01 | S. cerevisiae deletion strains, locus YLR262C, strain YPT6, hits give low values 1.03 | S. cerevisiae deletion strains, locus YLR268W, strain sec22, hits give low values 0.998 | S. cerevisiae deletion strains, locus YLR330W, strain CHS5, hits give low values 1.01 | S. cerevisiae deletion strains, locus YLR342W, strain FKS1 (second series), hits give low values 1.02 | S. cerevisiae deletion strains, locus YLR371W, strain rom2, hits give low values 1.01 | S. cerevisiae deletion strains, locus YLR418C, strain cdc73, hits give low values 0.981 | S. cerevisiae deletion strains, locus YML016C, strain PPZ1, hits give low values 1.01 | S. cerevisiae deletion strains, locus YML032C, strain rad52, hits give low values 1.02 | S. cerevisiae deletion strains, locus YML124C, strain tub3, hits give low values 0.998 | S. cerevisiae deletion strains, locus YMR078C, strain ctf18, hits give low values 1 | S. cerevisiae deletion strains, locus YMR223W, strain ubp8, hits give low values 0.985 | S. cerevisiae deletion strains, locus YMR307W, strain GAS1, hits give low values 0.965 | S. cerevisiae deletion strains, locus YNL067W, strain RPL9B, hits give low values 1.02 | [2] 1.02 | [3] 1.02 | S. cerevisiae deletion strains, locus YNL183C, strain NPR1, hits give low values 0.938 | S. cerevisiae deletion strains, locus YNL233W, strain BNI4, hits give low values 1 | S. cerevisiae deletion strains, locus YNL250W, strain rad50, hits give low values 0.996 | S. cerevisiae deletion strains, locus YNL271C, strain bni1, hits give low values 0.992 | S. cerevisiae deletion strains, locus YNL298W, strain CLA4, hits give low values 1 | S. cerevisiae deletion strains, locus YNL307C, strain MCK1, hits give low values 1 | S. cerevisiae deletion strains, locus YNR052C, strain pop2, hits give low values 1.01 | S. cerevisiae deletion strains, locus YOL012C, strain htz1 0.693 | S. cerevisiae deletion strains, locus YOL147C, strain pex11, hits give low values 0.999 | S. cerevisiae deletion strains, locus YOR061W, strain CKA2, hits give low values 1.01 | S. cerevisiae deletion strains, locus YOR069W, strain VPS5, hits give low values 1.01 | S. cerevisiae deletion strains, locus YOR136W, strain idh2, hits give low values 0.999 | S. cerevisiae deletion strains, locus YOR144C, strain elg1, hits give low values 0.998 | S. cerevisiae deletion strains, locus YOR184W, strain ser1, hits give low values 1.01 | S. cerevisiae deletion strains, locus YOR231W, strain MKK1, hits give low values 0.965 | S. cerevisiae deletion strains, locus YOR316C, strain cot1, hits give low values 0.997 | S. cerevisiae deletion strains, locus YPL241C, strain CIN2, hits give low values 1.01 | S. cerevisiae deletion strains, locus YPL256C, strain CLN2, hits give low values 0.973 | S. cerevisiae deletion strains, locus YPR119W, strain clb2, hits give low values 1 | S. cerevisiae deletion strains, locus YPR141C, strain kar3, hits give low values 0.985 | S. cerevisiae deletion strains, locus YPR163C, strain tif3, hits give low values 1.01 | S. cerevisiae deletion strains, locus YPR167C, strain met16, hits give low values 1 | S. cerevisiae deletion strains, strain wtn01, hits give low values 0.979 | S. cerevisiae strains, strain wild type, hits give low values 1.01
